L3MBTL1 block – qHTS Assay for the Inhibitors of L3MBTL1; AlphaScreen L3MBTL1–H3K9me1 peptide binding; 230,000 compounds, 0.66% hits; Potency, µM (titrated, usually from 57.1 µM), usual class: inhibitors; Lethal(3)malignant brain tumor-like protein 1 (Homo sapiens), Q9Y468; note: nearly all actives have a fitted effect of over 60% in size
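L3MBTL1 50 nM + b-AHA-H3(1-15)K9me1 75 nM, 30 min RT; compound added, 30 min RT; streptavidin donor/Ni-chelate acceptor beads 10 ug/mL each final, 30 min RT dark; AlphaScreen read.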
HP1b binding inh – HTS for Inhibitors of HP1-beta Chromodomain Interactions with Methylated Histone Tails. AlphaScreen HP1-beta / biotin-H3K9me3 peptide binding. Potency, µM (series often up to 114 µM), most hits filed as inhibitors. 390,000 compounds, 0.56% hits. AID 540317, 2011; note: nearly all actives have a fitted effect of over 70% in size
Target sequence (P83916 whole entry, looked up): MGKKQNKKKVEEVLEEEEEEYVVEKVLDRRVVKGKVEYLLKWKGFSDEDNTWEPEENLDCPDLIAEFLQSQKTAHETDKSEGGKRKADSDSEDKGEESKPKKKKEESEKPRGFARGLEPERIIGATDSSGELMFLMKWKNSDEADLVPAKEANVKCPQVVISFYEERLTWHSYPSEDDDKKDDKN
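AlphaScreen: HP1-beta (50 nM) preformed 30 min with biotin-H3(1-18)K9me3 peptide (50 nM) in PBS pH 7.4, 0.01% Tween-20. Compound added for 30 min at RT, then streptavidin donor/nickel chelate acceptor beads (10 ug/mL) for 30 min.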
G9a block – qHTS Assay for Inhibitors of Histone Lysine Methyltransferase G9a. G9a H3K9 monomethylation, AlphaScreen, 2 h. Histone-lysine N-methyltransferase EHMT2 (Homo sapiens), Q96KQ7. 350,000 compounds, 8.8% hits. AID 504332, 2011. Potency, µM (top dose mostly 102 µM), usual class: inhibitors; note: nearly all actives have a fitted effect of over 75% in size
Target sequence (Q96KQ7 913-1193 limits assumed): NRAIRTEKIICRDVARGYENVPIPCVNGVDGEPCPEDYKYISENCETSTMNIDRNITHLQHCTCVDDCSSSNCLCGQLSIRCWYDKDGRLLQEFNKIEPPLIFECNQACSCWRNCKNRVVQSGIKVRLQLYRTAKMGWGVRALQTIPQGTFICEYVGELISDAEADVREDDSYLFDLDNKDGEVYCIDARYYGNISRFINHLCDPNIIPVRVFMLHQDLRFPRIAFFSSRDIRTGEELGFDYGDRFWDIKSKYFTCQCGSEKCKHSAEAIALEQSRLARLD
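Readings reflect AlphaScreen signal from monomethyl-H3K9 antibody detection. HMT at 20 nM; substrate b-H3K9 500 nM; cofactor SAM 20 uM; 2 h RT reaction; compounds tested as titrations in qHTS with 15 min preincubation.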
JMJD2A Tudor – qHTS Assay for Inhibitors of JMJD2A-Tudor Domain; AID 504339, 2011; 390,000 compounds, 4.4% hits; Potency, µM (titrated, usually from 114 µM), usual class: inhibitors; AlphaScreen JMJD2A-Tudor / H3K4me3 peptide binding; note: nearly all actives have a fitted effect of over 50% in size
GLS inh – qHTS for Inhibitors of Glutaminase (GLS). Potency, µM (top dose mostly 45.5 µM), hits mostly inhibitors. Glutaminase kidney isoform, mitochondrial (Homo sapiens), O94925. 410,000 compounds, 0.21% hits. GLS enzymatic activity, qHTS titration. AID 624170, 2012
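Compounds were pin-transferred onto hKGA, after which L-glutamine (1 mM solution) and a detection mix of glutamate oxidase, HRP and Amplex Red were added. Initial and 30 min RT fluorescence reads were collected.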
BAZ2B block – qHTS Assay for Inhibitors of BAZ2B. Bromodomain adjacent to zinc finger domain protein 2B (Homo sapiens), Q9UIF8. AlphaScreen BAZ2B-H3K14Ac peptide displacement. Potency, µM (titrated, usually from 114 µM), most hits filed as inhibitors. 360,000 compounds, 4.4% hits. AID 504333, 2011; note: nearly all actives have a fitted effect of over 60% in size
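Compounds, titrated to a top concentration of 110 uM, were incubated 30 min at room temperature with preformed BAZ2B/acetyl-K14 H3 peptide complex (50 nM each). Proximity signal was measured by AlphaScreen after 20 min with beads.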
A number is an active result; . = inactive; ? = inconclusive; / = not tested or not shown; ! = a repeat was not active; [ ] = another dose, or the depositor's remark. A selection: hits, their analogues and other compounds. The true share with any hit is near 10%. Calls come from the whole dose curve; as a rule, active = well fitted curve in the direction sought with a large enough effect; inconclusive = small, poorly fitted or top-dose-only effect, or another doubt; inactive = no such curve, though single readings can be large; an effect the other way counts as inactive or inconclusive.

SMILES	L3MBTL1 block	HP1b binding inh	G9a block	JMJD2A Tudor	GLS inh	BAZ2B block
COc1ccc(NC(=O)NC(C)(C(F)(F)F)C(F)(F)F)cc1	.	.	.	16µM	?	.
CC(=O)c1ccccc1OCCOc1ccccc1C(C)=O	.	.	.	.	.	.
COc1cc(C(=O)O/N=C2\CCCc3c2ccc(OC)c3[N+](=O)[O-])cc(OC)c1OC	.	.	?	.[11.4 µM]	.	.
Cc1ccc(S(=O)(=O)SCCCSS(=O)(=O)c2ccc(C)cc2)cc1	/	7.1µM	/	2.8µM	.	/
Nn1c(SCC(=O)NCCC2=CCCCC2)nnc1-c1cccnc1	.	.	45µM	.	.	.
Cc1cc(-c2nnc3n2N=C(c2ccccc2)CS3)n[nH]1	.	.	45µM	?	.	.
COc1ccc(N=NC2=C(O)CC(C)(C)CC2=O)c(OC)c1	.	.	28µM	.	.	?
NC(=O)c1nsc(C(=O)N(c2ccccc2)C(C(=O)NCC2CCCO2)c2cccs2)c1N (stereo unspecified)	.	.	.	.	.	.
O=C(C1CCCN(Cc2ccccc2C(F)(F)F)C1)N1CCCCC1 (stereo unspecified)	.	?	5.01µM	3.55µM	.	50.1µM
CCN1C(C(=O)c2ccccc2)=C(OC(=O)c2ccc(Cl)cc2)c2ccccc2S1(=O)=O	/	.	.	.	.	.
Cc1ccc(NC(=S)NNC(=O)c2cccc([N+](=O)[O-])c2)cc1Cl	?	.	12.6µM	?	.	?
COc1cc(OC)c2c(-c3ccccc3)cc(=O)oc2c1C(CCN1CCCCC1)c1ccc2c(c1)OCO2 (stereo unspecified)	/	.	.[12.7 µM]	?	.	?
CCN(CC(=O)Nc1cccc(OC)c1)CC(=O)Nc1ccc(C)cc1Cl	/	.	?	20µM	.	32µM
Cc1ccc(S(=O)(=O)c2nc(N3CCOCC3)sc2Cl)cc1	.	.	6.3µM	.	.	.
COc1ccc(-n2c(SCC(=O)Nc3ccccc3OC)nc(O)c(Cc3ccccc3)c2=O)cc1	/	.	/	.	.	.
COc1ccc(NC(=S)NNC(=O)C2CC2c2ccc(C)cc2)cc1 (stereo unspecified)	.	.	45µM	.	.	.
Cc1cc(Cl)ccc1OCC(=O)N1CCC(c2nc3ccccc3o2)CC1	/	.	.	.	.	.
Cc1cccn2c(=O)c3cc(C(=O)NC4CCCC4)c(=N)n(Cc4ccc(F)cc4)c3nc12	/	.	.	.	.	.
CCc1ccccc1NC(=O)Cn1nnc2sc3c(c2c1=O)CCC(C(C)(C)C)C3 (stereo unspecified)	/	.	.	.	.	.
O=C(COc1ccccc1)NC(=S)N1CCc2ccccc21	.	.	28µM	.	.	.
CCCC(=O)N(Cc1cc(=O)[nH]c2ccccc12)c1ccc(C)cc1	/	.	25.1µM	89.1µM	.	.
COc1ccc(Cn2c(-c3ccco3)nc3oc4ccccc4c(=O)c3c2=O)cc1	.	.	?	.	.	.
C=CCNc1sc(C(=O)c2ccccc2)c(N)c1-c1nc2ccccc2s1	?	25µM	22µM	?	.	?
C=C1C[C@@]23C[C@]1(O)CC[C@@H]2[C@]12C=C[C@@H](O)[C@](C)(C(=O)O1)[C@H]2[C@H]3C(=O)O	/	/	.[21.5 µM]	/	/	/
COC(=O)c1nn(-c2ccc(C)cc2)ccc1=O	.[11.4 µM]	.	.	.	.	.
SMILES	L3MBTL1 block	HP1b binding inh	G9a block	JMJD2A Tudor	GLS inh	BAZ2B block
CCc1nc(NCCCn2ccnc2)c2oc3ccccc3c2n1	.	.	?	.	.	?
Cc1ccc(S(=O)(=O)c2nc(-c3ccco3)oc2NCC2CCCO2)cc1 (stereo unspecified)	.	.	10µM	.	.	.
COc1ccc(S(=O)(=O)N2CCC(C(=O)NC3CC3)CC2)cc1	/	.	.	.	.	.
Cc1ccc(C)c(S(=O)(=O)N2CCN(C(=O)Cc3ccccc3)CC2)c1	.	.	.[0.501 µM]	.	.	.
Clc1ccc(-c2ccc(C=Nc3ccc(N4CCOCC4)cc3)o2)c(Cl)c1	.	.	35µM	?	.	.
COc1ccccc1NC(=O)CSc1nnc(NC(=O)Nc2ccc(C)cc2)s1	/	.	?	.	.	.
CCc1ccccc1NC(=O)C1CCN(S(=O)(=O)c2ccc3[nH]c(=O)ccc3c2)CC1	/	.	.	.	.	.
COc1ccc(C(=O)Nc2cccc(-c3ccc(N4CCOCC4)nn3)c2)cc1OC	.	.	.	.	.	.
O=C(Cn1c(=O)nc(-c2ccccc2)c2cc(Cl)ccc21)N1CCN(c2ccc(F)cc2)CC1	/	.	.	.	.	.
Cc1c(/C=N/Nc2nc3ccccc3[nH]2)c2ccccc2n1C	/	50µM	/	32µM	?	18µM
COc1ccc(Oc2ncc3nc(-c4ccc(OC)cc4)c(=O)n(C4CC4)c3n2)cc1	/	/	.[0.501 µM]	/	/	/
Cc1cccc(OCC(=O)Nc2nnc(S(=O)(=O)N3CCc4ccccc43)s2)c1	/	.	?	.	.	.
O=C(CSc1ncn[nH]1)NCc1ccccc1	.	.	.	.	.	.
Cc1ccc(Cl)cc1-n1c(=O)c2sc3ccccc3c2n(CC(=O)NC2CCCCC2)c1=O	/	.	.	.	.	.
COc1ccc(C2=NC3(CCCCCC3)N(CC(=O)Nc3cccc(Cl)c3)C2=O)cc1	/	.	.	.	.	.
CCOc1ccccc1NC(=O)CN1C(=O)COc2ccc(S(=O)(=O)N3CCOCC3)cc21	/	.	.	16µM!	?	.
COc1ccc(C(=O)CSc2nnc(NC(=O)C3CC(=O)N(c4ccccc4)C3)s2)cc1 (stereo unspecified)	.	.	44.7µM	.	.	.
O=S(=O)(c1ccc(Cl)cc1)c1nc(-c2ccccc2F)oc1NCc1ccccc1	/	.	.	.	.	?
COC(=O)c1ccccc1NC(=O)C1CCCN(C(=O)c2cnn(-c3ccc(F)cc3)c2-n2cccc2)C1 (stereo unspecified)	/	.	?	?	.	?
O=C(NNC(=S)Nc1ccc(F)cc1)c1cccc([N+](=O)[O-])c1	.	.	44.7µM	.	.	.
CCOC(=O)c1cccc(NC(=O)c2cnc(N3CCCCC3)c3ccccc23)c1	/	.	.	.	.	.
CC(=O)N1CCCc2cc(S(=O)(=O)NC(C(=O)NC3CCCCC3)C(C)C)ccc21 (stereo unspecified)	.	.	35.5µM	.	.	.
Cc1nn(CC(=O)Nc2nnc(CC(=O)N3CCCC3)s2)c(=O)c2ccccc12	.	.	45µM	.[11.4 µM]	.	.
Cc1ccc(C(=O)N/N=C/c2cc(Br)ccc2O)cn1	.[2.29 µM]	.	.[0.501 µM]	56.2µM	.	7.94µM

Compound activity from PubChem.
